Among all 420,000 compounds or so, about 50,000 (12%) were called active. A call without a number means that no potency is given here. About 26% were inconclusive and are not listed. Many of the other results were omitted from the sample, so actives are more common in it than they were. A number with no mark means an inactive call. The call rests on the fitted dose curve; in most records, active means well fitted inhibition curve with a large enough effect; inconclusive means small, poorly fitted or top-dose-only effect; inactive means flat fitted curve, though single readings scatter.
Test: qHTS for Inhibitors of human tyrosyl-DNA phosphodiesterase 1 (TDP1): qHTS in cells in presence of CPT; further: nearly all actives have a fitted effect of over 55% in size
Details: chicken DT40 Tdp1-/-;hTDP1 cells + 20 nM CPT, ATP luminescence, 48 h; series mostly up to 46.2 µM
Procedure, shortened: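 Chicken DT40 Tdp1-/- cells stably complemented with human TDP1 were seeded at 400 cells/well in medium containing 20 nM camptothecin, exposed to pin-transferred compounds, and grown at 37 °C for at least 48 hr. Viability was read as ATP luminescence.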
With COc1cc(C2C(C(=O)c3cccs3)=C(O)C(=O)N2CCN2CCOCC2)ccc1OCCC(C)C (configuration not stated) the Potency was “inactive”. In the case of CC(C)C1C(=O)N(Cc2cn(CCC3OCCO3)nn2)CCS(=O)(=O)N1Cc1ccc(-c2ccccc2C(F)(F)F)cc1 (configuration not stated), the Potency was 13 µM (active). In the case of O=c1c(=O)n(Cc2c(F)cccc2Cl)ccn1Cc1ccccc1, the Potency was “inactive”. With CCOc1ccccc1-c1cc(C(=O)N2CCOCC2)c2ccccc2n1 the Potency was “inactive”. With Cc1nc(COc2cccc(Cl)c2)sc1C(=O)/C=C/N(C)C the Potency was “inactive”. With CC(=O)N(O)CCCCCNC(=O)CCC(=O)N(O)CCCCCNC(=O)CCC(=O)N(O)CCCCCNC(=O)CCC(=O)O the Potency was “inactive”. For CCNC(=O)N1c2ccccc2Sc2ccccc21, the Potency was “inactive”. In the case of CCc1cccc(C)c1NS(=O)(=O)c1cc(Br)cnc1N, the Potency was “inactive”. For CN(Cc1cccnc1)C(=O)c1cc(COc2ccc3ncccc3c2)on1, the Potency was 4.61 µM (active). With CC(=O)c1c(C)[nH]c(C(=O)CN2C(=O)NC(C)(C)C2=O)c1C the Potency was “inactive”. In the case of Cc1ccc(S/C(=N\S(=O)(=O)c2ccc(Cl)cc2)c2ccccc2)cc1, the Potency was 14.6 µM (active). In the case of Cc1ccc(Oc2cnn(-c3ccccc3)c(=O)c2Br)cc1, the Potency was “inactive”. With Cc1ccc2c(C)nc(N3CCCC(C(=O)NC(C)(C)CO)C3)nc2c1 (configuration not stated) the activity change, negative = growth inhibition was -5.72% [at 9.04 µM]. For Cc1ccc(CN(C)Cc2cc(=O)oc3cc(C)c(Cl)cc23)cc1, the Potency was “inactive”. In the case of Cc1cc(C)c(S(=O)(=O)N(C)CC(=O)NCC2CCCO2)c(C)c1 (configuration not stated), the Potency was “inactive”. In the case of CCOC(=O)C1CCN(C(=O)Nc2ccc(C)c(Cl)c2)CC1, the Potency was “inactive”. For COc1ccc(CC(=O)N2CC(=O)Nc3ccc(Br)cc3C2c2ccc(F)cc2)cc1OC (configuration not stated), the Potency was 16.4 µM (active). In the case of CCCCN(C)CCCNC(=O)CN1N=C(c2ccc(OC)cc2)CCC1=O, the Potency was “inactive”. In the case of Cc1nc(N)c(Br)c(C)c1Br, the Potency was “inactive”. With O=C(COC(=O)c1ccc(S(=O)(=O)N2CCCCCC2)cc1)Nc1ccccc1C(F)(F)F the Potency was “inactive”. With O=C(Cc1nc2ccccc2[nH]c1=O)c1ccc(Cl)cc1 the Potency was “inactive”. With CC(Oc1ccccc1)C(=O)N[C@@H]1C(=O)N2[C@@H]1SC(C)(C)[C@@H]2C(=O)O (some centres not stated) the Potency was “inactive”. In the case of CCCc1[nH]nc2c1C(c1ccc(OC)c(Cn3nc(C)c(Br)c3C)c1)C(C#N)=C(N)O2 (configuration not stated), the Potency was “inactive”. With CCOC(=O)CSc1nc2c(c(=O)n(Cc3ccccc3Cl)c(=O)n2C)n1C the Potency was “inactive”. With CCC(=O)N(CCc1ccccc1)Cc1cc2cc(C)ccc2[nH]c1=O the Potency was “inactive”. For COc1ccc(CCNc2nc3c(-c4cccc(F)c4)nnn3c3ccccc23)cc1OC, the Potency was “inactive”. With CC1CCN(c2ccc(S(=O)(=O)Nc3cc(C(=O)O)cc(C(=O)O)c3)cc2[N+](=O)[O-])CC1 the Potency was “inactive”. For C/C(=N\NC(N)=S)c1ccncc1, the Potency was “inactive”. For COc1ccc(-c2nc(CS(=O)CC(=O)N3CCc4ccccc4C3)c(C)o2)cc1 (configuration not stated), the Potency was 16.4 µM (active). In the case of CC(C)(C)OC(=O)N1CCN(C(=O)c2[nH]c(C(F)(F)F)nc2-c2ccccc2)CC1, the Potency was “inactive”. For Cc1nc(NNC(=O)c2ccccc2)cc(-c2ccccc2)n1, the Potency was “inactive”. In the case of CCOC(=O)c1cnc(COc2ccccc2Cl)[nH]c1=O, the Potency was “inactive”. With CCc1ccc(CNCc2c(C(=O)O)n(Cc3ccc(F)cc3Cl)c3cc(OC)ccc23)cc1 the Potency was 11.6 µM (active). In the case of Cc1nnc(SCC(=O)N2CCc3ccccc32)n1-c1ccccc1, the Potency was “inactive”. With Cc1ccc(S(=O)(=O)N2CCN(C(=O)c3ccc(-n4cncn4)c([N+](=O)[O-])c3)CC2)cc1 the Potency was “inactive”. For CC(=NNC(=S)N1CCCCCC1)c1ccccn1, the Potency was 0.0092 µM (active). With CC(C)N1C[C@@H](NCc2ccccc2O)C[C@H]1C(=O)N1CCN(c2cccc(C(F)(F)F)c2)CC1 the activity change, negative = growth inhibition was -8.03% [at 9.04 µM]. With Cc1cccc(C2c3c(n(C)c(=O)n(C)c3=O)N=C3c4ccccc4C(=O)C32)c1 (configuration not stated) the Potency was 8.2 µM (active). In the case of COc1ccc(-c2noc(CSc3nc4ccc(C)cc4[nH]3)n2)cc1, the Potency was 20.6 µM (active). For CCOc1ccc(-n2c(O)c(/C=N/Nc3nc(C)cc(C)n3)c3ccccc3c2=O)cc1, the Potency was 2.59 µM (active). With Cc1ccc2oc(=O)ccc2c1 the Potency was “inactive”. In the case of CC(=O)c1cccc(NC(=O)c2cc(C)nn2-c2ccccc2)c1, the Potency was “inactive”. For Cc1ccc(C)c(N2CCN(CCCNC(=O)Nc3ccc(Cl)cc3)CC2)c1, the Potency was 7.31 µM (active). In the case of COc1ccccc1N1CCN(C(=O)C(=O)N/N=C/c2ccccc2F)CC1, the Potency was “inactive”. With O=C(CN1C(=O)NC2(CCOc3ccccc32)C1=O)NCc1ccc(F)cc1 (configuration not stated) the Potency was “inactive”. In the case of Cc1ccc(/C=N/NC(=S)NC2CCCCC2)o1, the Potency was 14.6 µM (active). With Cn1c(=NC(=O)c2ccc3c(c2)OCCO3)sc2cc(S(C)(=O)=O)ccc21 the Potency was “inactive”. In the case of O=c1c(-c2cccs2)nc2cnc(Oc3ccccc3)nc2n1-c1ccccc1, the Potency was “inactive”. For CCN(Cc1ccccc1)C(=O)CCS(=O)(=O)c1ccc2c(c1)oc(=O)n2C, the Potency was “inactive”. In the case of CC(C)C[C@H]1CNC(=S)N1C[C@H]1CCCN1C[C@H](Cc1ccc(O)cc1)N1C[C@H](Cc2ccc(O)cc2)N(CC2CCCCC2)C1=S, the Potency was 25.9 µM (active). For CCOc1ccc2nc(NCCNC(=O)C(C)(C)C)c(C)cc2c1, the Potency was “inactive”. In the case of O=C(CC1CCCCC1)NCc1ccco1, the Potency was “inactive”. In the case of CCCCCCNC(=O)CSc1nccn1Cc1ccccc1, the Potency was “inactive”. With NC(=O)C1CCN(C(=O)c2cn(-c3ccccc3)nc2-c2cccnc2)CC1 the Potency was “inactive”. For COc1ccccc1C(C)NC(=O)Cc1ccsc1 (configuration not stated), the Potency was “inactive”. In the case of CS(=O)(=O)N1CCN(C(=O)Cc2ccccc2)CC1, the Potency was “inactive”. For O=c1/c(=C/c2ccc(CNS(=O)(=O)c3ccccc3)o2)sc2n1CCN=2, the Potency was “inactive”. In the case of COc1cccc(NC(=O)c2csnn2)c1, the Potency was “inactive”. For COc1ccc(NS(=O)(=O)c2ccc(N3CCOCC3)c(NC(=O)/C=C/C(=O)O)c2)cc1, the Potency was “inactive”. In the case of Cc1ccc(C(=O)NCCNS(=O)(=O)c2ccccc2)cc1, the Potency was “inactive”. For CN(C)/C=C(/C(=O)c1ccccc1)S(=O)(=O)c1ccc(Cl)cc1, the Potency was “inactive”. With CC(C)c1ccc(NC(=O)COC(=O)c2ccc(CN3CCCC3=O)cc2)cc1 the Potency was “inactive”. In the case of O=C(OCc1cc(=O)n2nc(C3CC3)sc2n1)c1ccccc1Cl, the Potency was “inactive”. In the case of O=C(CN1C(=O)CCn2nc(-c3ccccc3)cc21)NCc1ccccc1, the Potency was “inactive”. In the case of O=C(OCC(=O)N1CCN(C(=O)c2ccco2)CC1)c1c(Cl)cccc1Cl, the Potency was “inactive”. In the case of Cc1ccc(NC(=O)N2CCC(C(=O)NCc3ccc(F)cc3)CC2)cc1, the Potency was “inactive”. For Cc1[nH]c(C)c(S(=O)(=O)N2CCN(c3cccc(C(F)(F)F)c3)CC2)c1C(=O)N1CCCC1, the Potency was 18.4 µM (active). For C/[N+]([O-])=C\c1ccc([N+](=O)[O-])o1, the Potency was 25.9 µM (active). In the case of CCCCn1c(SCc2ncc(-c3ccccc3)o2)nc2cc(S(N)(=O)=O)ccc21, the Potency was 11.6 µM (active). In the case of Cc1ccc(Cn2c(C)c(C(=O)NCc3ccccc3C(F)(F)F)sc2=O)cc1, the Potency was “inactive”. With CC1(C(=O)NS(=O)(=O)c2ccccc2Cl)CCN1C(=O)c1cccc(F)c1 (configuration not stated) the Potency was “inactive”. In the case of COc1ccc(CNC(=O)COC(=O)CCS(=O)(=O)c2ccc(C)cc2)cc1OC, the Potency was “inactive”. With COc1ccccc1C1/C(=C(/O)c2ccc(C)cc2)C(=O)C(=O)N1Cc1ccco1 (configuration not stated) the Potency was “inactive”. With CC(=O)Cc1nsc(NC(=O)c2csc3c2CCCC3)n1 the Potency was “inactive”. In the case of Cc1ccc(C)c(NC(=O)C(c2ccccc2)N2CCN(CC(=O)NC3CC3)CC2)c1 (configuration not stated), the Potency was “inactive”. In the case of O=C(COC(=O)c1cccnc1Cl)NC12CC3CC(CC(C3)C1)C2, the Potency was “inactive”. With Cc1c(C(=O)NC(=S)NCc2cccnc2)oc2ccccc12 the Potency was “inactive”. For Cc1ccccc1CNC(=O)C(=O)NCC(c1cccs1)S(=O)(=O)c1cccs1 (configuration not stated), the Potency was 13 µM (active). With CC1C(=O)Nc2ccccc2N1C(=O)c1c(F)cccc1F (configuration not stated) the Potency was “inactive”. With O=C(CN1C(=O)C2C3CCC(C3)C2C1=O)Oc1ccc2ccccc2c1 (configuration not stated) the Potency was “inactive”. For CC(C)(C)CN1CCNC(=O)C1CC(=O)NC1Cc2ccccc2C1 (configuration not stated), the Potency was “inactive”. In the case of Cc1ccc(NC(=O)Cn2cccc2C2=NC(c3ccccc3)CO2)c(C)c1 (configuration not stated), the Potency was “inactive”. With COc1ccc(C(=O)NC(=S)NNC(=O)c2c(-c3ccccc3)noc2C)cc1 the Potency was “inactive”. For O=S(=O)(Cc1cc(Sc2ccccc2)nc(-c2ccccc2)n1)c1ccccc1, the Potency was 23.1 µM (active). For CCC(C(=O)Nc1c(C)cccc1C)n1c(-c2cc(C)cs2)nc2ccccc21 (configuration not stated), the Potency was “inactive”. With O[C@@H]1C[C@H](c2ccccc2)N(Cc2cccs2)C[C@H]1n1cc(C2CC2)nn1 the Potency was “inactive”. For C=CC[n+]1c(-c2ccc(C)cc2)csc1NNC(=O)Nc1ccccc1, the Potency was 10.3 µM (active). With CN(C)Cc1c(O)ccc2c(=O)c(-c3ccccc3Cl)coc12 the Potency was “inactive”. For Nn1c(SCC(=O)Nc2nccs2)nnc1-c1ccco1, the Potency was “inactive”. With Cc1ccc(S(=O)(=O)N2CCN(C(=O)COC(=O)CNC(=O)c3ccc(C(C)(C)C)cc3)CC2)c(C)c1 the Potency was “inactive”. In the case of Cc1cc(OCc2cc(C(=O)NCc3cc(C(C)C)no3)no2)cc(C)c1Cl, the Potency was “inactive”. With CN(NC(=O)c1ccccc1)c1nc2ccccc2nc1C(F)(F)F the Potency was 8.2 µM (active). For CCn1c(=O)c(=O)[nH]c2c(=O)oc3ccc(S(=O)(=O)Nc4ccc(OC)cc4)cc3c21, the Potency was “inactive”. For CCc1nc2cccnc2n1-c1ccc(C(=O)O)cc1, the Potency was “inactive”. For Oc1ccc2c(c1)OCC1c3cc4c(cc3OC21)OCO4 (configuration not stated), the Potency was “inactive”. In the case of CCOC(=O)N(Cc1ccccc1)C1CC1, the Potency was “inactive”. For COc1ccc(CCNC(=O)COC(=O)c2cc(=O)c3ccccc3o2)cc1, the Potency was “inactive”. With COc1ccc(NC(=O)c2sc3nc(-c4cc5cccc(OC)c5oc4=O)[nH]c(=O)c3c2C)cc1 the Potency was “inactive”. In the case of Cc1cnc(CNc2ncncc2-c2ccccc2Cl)cn1, the Potency was “inactive”. With CSCCC(NC(=O)c1ccco1)C(=O)NCCc1ccc(F)cc1 (configuration not stated) the Potency was “inactive”. With Cc1ccc(C(=O)Cn2cccn2)cc1 the Potency was “inactive”. For CC1(C(=O)Nc2ccc3c(c2)OCCO3)CN(S(C)(=O)=O)CC(=O)N1Cc1cccc(F)c1 (configuration not stated), the Potency was “inactive”.
Potency means the concentration at half of the fitted maximal effect.
